PubChem BioAssay (Tox21)
Results filed as inconclusive are left out. The source made the active and inactive calls. Unless noted, calls follow the shape of the dose curve; as a rule, active = well fitted curve in the direction sought with a large enough effect in the repeat runs; inconclusive = weak or mixed curves; inactive = no such curve, though single readings can be large; an effect the other way counts as inactive or inconclusive.

What was measured:
[1] = qHTS assay to identify small molecule agonists of the hypoxia (HIF-1) signaling pathway - cell viability counter screen (AID 1224844; calls by dose curve; also: nearly all actives have a fitted effect of over 50% in size)
How it was run: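 Cytotoxicity measured by CellTiter-Glo ATP luminescence in the wells also read for beta-lactamase signal. Cells were HRE-bla ME-180 (2,000/well, 0.5% dialyzed FBS), exposed to compounds for 17 h at 37C.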

[2] = qHTS assay to identify small molecule agonists of H2AX (AID 1224845; active = well fitted activation curve with a large enough effect in the signal ratio in the repeat runs, not every such curve was filed as active; the % refers to the signal ratio)
How it was run: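 Wild-type CHO-K1 cells plated overnight, then exposed 3 hr at 37C to compounds at 15 concentrations (0.76% DMSO). Lysed, then HTRF anti-pH2AX(S139)-cryptate/anti-H2AX-d2 detection after 24 hr at room temperature; emissions 665 and 620 nm.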

[3] = qHTS assay to identify small molecule agonists of the hypoxia (HIF-1) signaling pathway (AID 1224846; active = well fitted activation curve with a large enough effect in the signal ratio in the repeat runs, not every such curve was filed as active; the % refers to the signal ratio)
How it was run: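 Compounds added to ME-180 cells carrying hypoxia-response-element beta-lactamase reporter (0.5% dialyzed FBS, 5 h preplating), 17 h at 37C; agonist activity detected by CCF4-AM B/G FRET read-out.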

[4] = qHTS assay to identify small molecule agonists of H2AX - cell viability counter screen (AID 1224847; calls by dose curve; also: top concentration of the series differs between compounds; nearly all actives have a fitted effect of over 30% in size)
How it was run: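 CHO-K1 wt, 1000 cells/well, o/n 37C; cpds 15 conc, 3 h 37C, 0.76% DMSO; CellTiter-Glo, 30 min RT, luminescence.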

[5] = qHTS assay to identify small molecule agonists of the estrogen related receptor (ERR) signaling pathway from Tox21 library (AID 1224849; calls by dose curve; also: nearly all actives have a fitted effect of over 15% in size); details: ERR reporter cell line, ONE-Glo luciferase, 18 h; at 92.4 µM (top of the series) unless noted
How it was run: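 Luminescent agonist read-out (One-Glo, 30-minute room-temperature incubation) following 18-hour compound treatment at 37 C of the ERR cell line, which had been plated 6 hours before dosing.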

[6] = qHTS RealTime-Glo MT Cell Viability Assay in HepG2 cells - 24 hour (AID 1224867); also: nearly all actives have a fitted effect of over 50% in size
How it was run: (§1)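 Real-time, nonlytic viability: 600 HepG2 cells/well mixed with NanoLuc enzyme plus prosubstrate; 5 h settle, compound (DMSO) added by pintool; luminescence monitored over 40 h at 37 C.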

[7] = qHTS RealTime-Glo MT Cell Viability Assay in HEK293 cells - 32 hour (AID 1224868); also: top concentration of the series differs between compounds; nearly all actives have a fitted effect of over 50% in size
How it was run: (§2)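 Cells + reagent dispensed (600 cells/well, HEK293) → 5 h at 37 C/5% CO2 → 23 nL compound in DMSO pinned → 40 h at 37 C → luminescence read at 0, 8, 16, 24, 32, 40 h.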

[8] = A CellTox Green Cytotoxicity Assay to monitor cytotoxicity in HEK293 cells - 0 hour (AID 1224869); also: nearly all actives have a fitted effect of over 50% in size
How it was run: (§3)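 Fluorescence from a DNA-binding dye excluded by viable cells was measured repeatedly in the same HEK293 wells (600 cells/well) during continuous compound exposure at 37 C. Each assay gives one read point: 0, 8, 16, 24, 32 or 40 h.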

[9] = qHTS RealTime-Glo MT Cell Viability Assay in HepG2 cells - 40 hour (AID 1224870); also: nearly all actives have a fitted effect of over 50% in size
How it was run: (§4)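 HepG2 cells mixed with RealTime-Glo MT reagents (NanoLuc plus cell-permeant prosubstrate) were seeded at 600 cells/well, incubated 5 h at 37 C/5% CO2, then pinned with compounds in DMSO; nonlytic luminescence tracked viability during 40 h treatment.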

[10] = A CellTox Green Cytotoxicity Assay to monitor cytotoxicity in HEK293 cells - 40 hour (AID 1224871); also: nearly all actives have a fitted effect of over 45% in size
How it was run: as §3

[11] = qHTS RealTime-Glo MT Cell Viability Assay in HepG2 cells - 8 hour (AID 1224873); also: nearly all actives have a fitted effect of over 55% in size
How it was run: as §4

[12] = qHTS RealTime-Glo MT Cell Viability Assay in HEK293 cells - 40 hour (AID 1224874); details: RealTime-Glo luminescence; max response: stronger effect = lower value; also: nearly all actives have a fitted effect of over 50% in size; also: potency is read from the fitted curve at half-maximal effect
How it was run: (§5)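 Luminescence, which tracks viable cell number through reduction of the prosubstrate to a NanoLuc substrate, was read over continuous 37 C culture. Cells (600/well) were premixed with reagent and rested 5 h before 23 nL of compound in DMSO was pinned.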

[13] = A CellTox Green Cytotoxicity Assay to monitor cytotoxicity in HEK293 cells - 24 hour (AID 1224875); also: nearly all actives have a fitted effect of over 45% in size
How it was run: as §3

[14] = A CellTox Green Cytotoxicity Assay to monitor cytotoxicity in HepG2 cells - 16 hour (AID 1224876); also: nearly all actives have a fitted effect of over 45% in size
How it was run: (§6)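 Real-time cytotoxicity: fluorescence of a cell-impermeant cyanine dye binding DNA of dead HepG2 cells, measured repeatedly (0–40 h) during compound exposure at 37 C. Cells seeded 600/well with reagent, dosed after 5 h.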

[15] = qHTS RealTime-Glo MT Cell Viability Assay in HepG2 cells - 32 hour (AID 1224877); also: nearly all actives have a fitted effect of over 55% in size
How it was run: as §1

[16] = A CellTox Green Cytotoxicity Assay to monitor cytotoxicity in HepG2 cells - 24 hour (AID 1224878); also: nearly all actives have a fitted effect of over 45% in size
How it was run: as §6

[17] = A CellTox Green Cytotoxicity Assay to monitor cytotoxicity in HepG2 cells - 40 hour (AID 1224879); also: nearly all actives have a fitted effect of over 40% in size
How it was run: as §6

[18] = qHTS RealTime-Glo MT Cell Viability Assay in HEK293 cells - 0 hour (AID 1224880)
How it was run: as §5

[19] = qHTS assay to identify small molecule antagonists of the estrogen related receptor (ERR) signaling pathway from Tox21 library (AID 1224848); also: nearly all actives have a fitted effect of over 50% in size
How it was run: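 First, 2,000 ERR cells per well were plated and held 6 h at 37 C/5% CO2. Next, compounds in DMSO were pinned in and left 18 h at 37 C. Finally, ONE-Glo was added and luminescence read after 30 min at room temperature.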

[20] = qHTS RealTime-Glo MT Cell Viability Assay in HEK293 cells - 16 hour (AID 1224872)
How it was run: as §2
% is scaled to controls: 0 for no effect and ±100 for the full control effect.

CCCCC(=O)Cl
inactive: Potency [1] | Potency [2] | outcome [3] | Potency [4] | activity change, positive = activation [5] -5.15% | Potency [6] | Potency [7] | Potency [8] | Potency [9] | Potency [10] | Potency [11] | max response [12] 5.77% | Potency [13] | Potency [14] | Potency [15] | Potency [16] | Potency [17] | outcome [18]

CC1CCCCC1NC(=O)Nc1ccccc1 (centres undefined)
inactive: Potency [1] | Potency [2] | outcome [3] | Potency [4] | Potency [19] | activity change, positive = activation [5] 4.71% | Potency [6] | Potency [8] | Potency [9] | Potency [10] | Potency [11] | Potency [13] | Potency [14] | Potency [15] | Potency [16] | Potency [17] | outcome [18]

CSc1ccc(C(=O)C(C)(C)N2CCOCC2)cc1
inactive: Potency [1] | Potency [2] | outcome [3] | Potency [4] | activity change, positive = activation [5] -13.8% | Potency [6] | Potency [7] | Potency [8] | Potency [9] | Potency [10] | Potency [20] | Potency [11] | max response [12] 0.297% | Potency [14] | Potency [15] | Potency [16] | Potency [17] | outcome [18]

CCC(Cl)[N+](=O)[O-] (centres undefined)
inactive: Potency [1] | Potency [2] | outcome [3] | Potency [4] | activity change, positive = activation [5] -7.71% | Potency [6] | Potency [7] | Potency [8] | Potency [9] | Potency [10] | Potency [20] | Potency [11] | max response [12] 4.31% | Potency [13] | Potency [14] | Potency [15] | Potency [16] | Potency [17] | outcome [18]

Cc1ncc2n1-c1ccc(Cl)cc1C(c1ccccc1F)=NC2
active: Potency [12] 19 µM
inactive: Potency [1] | Potency [2] | outcome [3] | Potency [4] | Potency [19] | activity change, positive = activation [5] 12.1% [at 42.5 µM] | Potency [8] | Potency [9] | Potency [11] | Potency [13] | Potency [14] | Potency [15] | Potency [16] | Potency [17] | outcome [18]

CNNC
inactive: Potency [1] | Potency [2] | outcome [3] | Potency [4] | Potency [19] | activity change, positive = activation [5] 6.11% | Potency [6] | Potency [7] | Potency [8] | Potency [9] | Potency [20] | Potency [11] | max response [12] -7.62% | Potency [13] | Potency [14] | Potency [15] | Potency [16] | Potency [17] | outcome [18]

ClCCCN1CCN(c2cccc(Cl)c2)CC1
inactive: Potency [1] | Potency [2] | outcome [3] | Potency [4] | activity change, positive = activation [5] -4.21% [at 42.5 µM] | Potency [6] | Potency [7] | Potency [8] | Potency [9] | Potency [10] | Potency [20] | Potency [11] | max response [12] -25.9% | Potency [13] | Potency [14] | Potency [15] | Potency [16] | Potency [17] | outcome [18]

C[C@]12CC[C@H]3[C@@H](CCC4=CC(=O)CC[C@@]43C)[C@@H]1CC[C@@H]2C(=O)O
inactive: Potency [1] | Potency [2] | outcome [3] | Potency [4] | Potency [19] | activity change, positive = activation [5] -8.07% [at 42.5 µM] | Potency [7] | Potency [8] | Potency [9] | Potency [20] | Potency [11] | max response [12] 2.42% | Potency [13] | Potency [14] | Potency [15] | Potency [16] | Potency [17] | outcome [18]

CC1=C(C(=O)O)N2C(=O)[C@@H](N)[C@H]2SC1
inactive: activity change, negative = cytotoxicity [1] 0.296% [at 15.8 µM] | activation (H2AX phosphorylation) [2] -1.16% [at 31.6 µM] | activation [3] -0.576% [at 15.8 µM] | activity change, negative = cytotoxicity [4] -3.1% [at 31.6 µM] | activity change, positive = activation [5] 3.36% [at 19 µM] | activity change, negative = cytotoxicity [6] 0.806% [at 15.8 µM] | activity change, negative = cytotoxic [7] 1.51% [at 15.8 µM] | cytotoxicity [8] -3.35% [at 15.8 µM] | activity change, negative = cytotoxic [9] 1.44% [at 15.8 µM] | cytotoxicity increase [10] -14.9% [at 15.8 µM] | activity change, negative = cytotoxicity [20] 1.93% [at 15.8 µM] | viability change, negative = cytotoxic [11] 1.32% [at 15.8 µM] | max response [12] 1.69% | activity change [13] -5.37% [at 15.8 µM, stronger effect = higher value] | cytotoxicity increase [14] -9.17% [at 15.8 µM] | activity change, negative = cytotoxic [15] 1.22% [at 15.8 µM] | cytotoxicity [16] -8.35% [at 15.8 µM] | cytotoxicity increase [17] -6.02% [at 15.8 µM] | activity change, negative = cytotoxicity [18] 1.57% [at 15.8 µM]

CC(=O)Nc1cc([As](=O)(O)O)ccc1O
inactive: Potency [1] | Potency [2] | outcome [3] | Potency [4] | activity change, positive = activation [5] -16.7% [at 42.5 µM] | Potency [6] | Potency [7] | Potency [8] | Potency [9] | Potency [10] | Potency [20] | Potency [11] | max response [12] -9.14% | Potency [14] | Potency [15] | Potency [16] | Potency [17] | outcome [18]

Cc1cc(C)c(C(=O)P(=O)(C(=O)c2c(C)cc(C)cc2C)c2ccccc2)c(C)c1
inactive: Potency [1] | Potency [2] | outcome [3] | Potency [4] | activity change, positive = activation [5] -2.99% | Potency [6] | Potency [7] | Potency [8] | Potency [9] | Potency [20] | Potency [11] | max response [12] -8.76% | Potency [13] | Potency [14] | Potency [15] | Potency [16] | Potency [17] | outcome [18]

CCOC(=O)C1(c2ccccc2)CCN(CCc2ccc(N)cc2)CC1
inactive: Potency [1] | Potency [2] | outcome [3] | Potency [4] | Potency [19] | activity change, positive = activation [5] -11.7% [at 42.5 µM] | Potency [6] | Potency [7] | Potency [8] | Potency [9] | Potency [10] | Potency [20] | Potency [11] | max response [12] -22.8% | Potency [13] | Potency [14] | Potency [15] | Potency [16] | Potency [17] | outcome [18]
